# High-throughput results from PubChem.
# Six1-Eya2 inh: Six1/Eya2 interaction inhibition | AlphaScreen GST-Six1/His-Eya2 binding, biochemical; active compounds read low | activity change, % (no concentration beside the values) | 360,000 compounds, 0.56% hits; in the data active means activity change below about -65%; inconclusive means mostly about -30% to -63%; further: on the % scale 0 is the no-effect control and ±100 the full control effect
#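 Compounds are tested against tagged Six1 and Eya2 proteins bridged by glutathione donor and nickel acceptor beads; after a one-hour incubation at 37 °C without light, AlphaScreen emission is recorded.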
# JMJD2A Tudor inh: inhibitors of human JMJD2A Tudor domain; AlphaScreen JMJD2A-Tudor / H3K4me3 peptide binding; 390,000 compounds, 4.4% hits; AID 504339; Potency, µM (highest dose often 114 µM), inactives show at the highest dose activity change, negative = inhibition, most hits filed as inhibitors; further: potency means the concentration at half of the fitted maximal effect; on the % scale 0 is the no-effect control and ±100 the full control effect; nearly all actives have a fitted effect of over 50% in size
# HP1b chromo inh: inhibitors of HP1-beta chromodomain binding to methylated histone tails; P83916; AlphaScreen HP1-beta / biotin-H3K9me3 peptide binding; Potency, µM (titrated, usually from 114 µM), inactives show at the highest dose activity change, negative = inhibition, actives largely listed as inhibitors; 390,000 compounds, 0.56% hits; further: potency means the concentration at half of the fitted maximal effect; nearly all actives have a fitted effect of over 70% in size
#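 AlphaScreen: HP1-beta (50 nM) preformed 30 min with biotin-H3(1-18)K9me3 peptide (50 nM) in PBS pH 7.4, 0.01% Tween-20. Compound added for 30 min at RT, then streptavidin donor/nickel chelate acceptor beads (10 ug/mL) for 30 min.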
# CtBP-E1A blk: blocks the CtBP interaction with E1A; AlphaScreen GST-E1A/His-CtBP binding, 1536-well; active compounds read low; activity change, % (no concentration beside the values); 340,000 compounds, 0.49% hits; AID 651724; in the data active means activity change below about -65%; inconclusive means mostly about -30% to -63%; further: on the % scale 0 is the no-effect control and ±100 the full control effect
#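 Homogeneous bead-based format: GST-tagged E1A captured on glutathione donor beads, His-tagged CtBP on nickel acceptor beads; compounds precede bead addition by 2 h at 37 °C.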
# BAZ2B block: BAZ2B (human) inhibition | Q9UIF8 | AlphaScreen BAZ2B-H3K14Ac peptide displacement | Potency, µM (highest dose often 114 µM), for inactives: at the highest dose activity change, negative = inhibition, actives largely listed as inhibitors | 360,000 compounds, 4.4% hits | AID 504333; further: potency means the concentration at half of the fitted maximal effect; on the % scale 0 is the no-effect control and ±100 the full control effect; nearly all actives have a fitted effect of over 60% in size
# Target sequence (Q9UIF8 whole entry, looked up): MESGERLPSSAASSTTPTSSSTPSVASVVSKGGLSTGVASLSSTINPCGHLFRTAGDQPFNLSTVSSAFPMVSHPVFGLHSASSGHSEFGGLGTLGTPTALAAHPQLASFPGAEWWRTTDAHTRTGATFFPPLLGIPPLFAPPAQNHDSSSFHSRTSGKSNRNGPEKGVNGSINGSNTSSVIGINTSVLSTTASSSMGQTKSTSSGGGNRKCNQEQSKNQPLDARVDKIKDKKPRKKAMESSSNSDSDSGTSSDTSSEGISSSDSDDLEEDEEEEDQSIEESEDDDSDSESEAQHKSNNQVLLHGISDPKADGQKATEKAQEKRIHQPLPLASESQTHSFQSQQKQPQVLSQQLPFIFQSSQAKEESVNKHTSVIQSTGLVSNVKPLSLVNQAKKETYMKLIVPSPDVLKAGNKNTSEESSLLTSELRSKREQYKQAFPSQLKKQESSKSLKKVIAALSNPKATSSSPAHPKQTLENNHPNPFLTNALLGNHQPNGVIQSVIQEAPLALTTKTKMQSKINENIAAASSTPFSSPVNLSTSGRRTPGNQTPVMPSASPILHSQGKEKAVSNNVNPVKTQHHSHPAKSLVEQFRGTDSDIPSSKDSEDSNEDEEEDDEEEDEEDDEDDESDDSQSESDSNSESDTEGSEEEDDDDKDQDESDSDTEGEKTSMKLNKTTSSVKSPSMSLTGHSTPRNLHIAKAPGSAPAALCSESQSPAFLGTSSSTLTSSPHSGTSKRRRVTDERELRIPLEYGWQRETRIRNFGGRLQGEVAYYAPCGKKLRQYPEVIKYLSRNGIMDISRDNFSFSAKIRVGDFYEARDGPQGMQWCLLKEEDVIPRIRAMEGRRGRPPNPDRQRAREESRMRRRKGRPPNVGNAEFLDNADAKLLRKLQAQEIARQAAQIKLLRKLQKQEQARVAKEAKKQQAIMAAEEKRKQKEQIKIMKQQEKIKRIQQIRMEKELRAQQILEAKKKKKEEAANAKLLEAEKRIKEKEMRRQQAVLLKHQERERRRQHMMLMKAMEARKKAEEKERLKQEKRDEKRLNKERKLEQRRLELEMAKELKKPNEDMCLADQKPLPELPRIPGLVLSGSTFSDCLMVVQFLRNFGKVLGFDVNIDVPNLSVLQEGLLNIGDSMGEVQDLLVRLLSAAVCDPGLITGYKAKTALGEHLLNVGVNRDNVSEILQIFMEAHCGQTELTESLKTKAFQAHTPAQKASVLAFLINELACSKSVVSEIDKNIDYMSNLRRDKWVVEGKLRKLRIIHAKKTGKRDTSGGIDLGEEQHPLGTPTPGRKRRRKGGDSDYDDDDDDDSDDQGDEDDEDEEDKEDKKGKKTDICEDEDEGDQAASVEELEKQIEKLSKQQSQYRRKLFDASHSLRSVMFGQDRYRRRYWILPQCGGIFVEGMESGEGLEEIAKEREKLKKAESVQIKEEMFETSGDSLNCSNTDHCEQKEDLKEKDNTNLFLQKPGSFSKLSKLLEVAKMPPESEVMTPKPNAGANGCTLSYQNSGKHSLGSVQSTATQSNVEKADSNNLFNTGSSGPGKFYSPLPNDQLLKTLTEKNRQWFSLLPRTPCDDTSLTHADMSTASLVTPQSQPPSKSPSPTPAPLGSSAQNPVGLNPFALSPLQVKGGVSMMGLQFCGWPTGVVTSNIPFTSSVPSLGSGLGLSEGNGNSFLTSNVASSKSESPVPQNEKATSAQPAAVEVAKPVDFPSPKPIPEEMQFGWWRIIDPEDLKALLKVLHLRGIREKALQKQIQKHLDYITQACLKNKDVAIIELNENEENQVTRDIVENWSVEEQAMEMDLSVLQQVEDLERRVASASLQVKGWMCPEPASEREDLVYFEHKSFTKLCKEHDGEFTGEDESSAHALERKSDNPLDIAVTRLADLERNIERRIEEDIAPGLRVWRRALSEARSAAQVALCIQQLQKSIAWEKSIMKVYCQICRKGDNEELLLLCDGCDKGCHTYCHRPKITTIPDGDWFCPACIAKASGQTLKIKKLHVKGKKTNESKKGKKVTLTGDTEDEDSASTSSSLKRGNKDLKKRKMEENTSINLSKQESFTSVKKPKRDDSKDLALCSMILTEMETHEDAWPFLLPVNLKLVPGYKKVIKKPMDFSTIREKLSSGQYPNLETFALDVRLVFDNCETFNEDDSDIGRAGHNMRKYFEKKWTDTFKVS
#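 In this displacement format the biotinylated H3(5-23) peptide acetylated at Lys14 serves as ligand at 50 nM, with BAZ2B at 50 nM in PBS pH 7.4 containing 0.01% Tween-20. Donor and acceptor beads are 10 ug/mL final.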
# G9a inh: blocks human histone lysine methyltransferase G9a; Q96KQ7; G9a H3K9 monomethylation, AlphaScreen, 2 h; Potency, µM (top dose mostly 102 µM), for inactives: at the highest dose activity, negative = inhibition, most hits filed as inhibitors; 350,000 compounds, 8.8% hits; further: potency means the concentration at half of the fitted maximal effect; on the % scale 0 is the no-effect control and ±100 the full control effect; nearly all actives have a fitted effect of over 75% in size
#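 G9a (20 nM) was preincubated 15 min with compound, then reacted 2 h at room temperature with 500 nM biotin-H3K9 peptide and 20 µM SAM. Monomethyl-H3K9 detected by AlphaScreen using anti-H3K9me1 antibody.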
# Active calls of the source: *; ? = inconclusive; / = no result given; [ ] = remark or other dose. In the library only some 10% were active in any assay of this set; here they are far more common. Unless noted, the call rests on the fitted dose curve; in most records, active means well fitted inhibition curve with a large enough effect; inconclusive means small, poorly fitted or top-dose-only effect; inactive means no such curve, though single readings can be large or run the other way.
SMILES,Six1-Eya2 inh,JMJD2A Tudor inh,HP1b chromo inh,CtBP-E1A blk,BAZ2B block,G9a inh
Cc1ccccc1-c1csc(N)n1,5,-32%,-6%[57 µM],3,/,/
COC(=O)CC1Oc2ccc(C)cc2NC1=O (stereo not drawn),5,-13%,38%,8,10%,4%
CCc1ccc(C2CC(=O)c3c([nH]c(C(=O)OC4CCCC4)c3C)C2)cc1 (stereo not drawn),/,-9%,15%,/,-1%,-6%[59 µM]
CCSc1nnc(NC(=O)c2cnccn2)s1,-1,79µM*,35%,1,22%,9%[59 µM]
O=C(O)c1ccc(N/N=C/c2ccc3nccnc3c2)cc1,-25,-16%,14%,-11,-22%,50µM*
CN(Cc1ccccc1)C(=O)CN1CCN(S(=O)(=O)c2ccccc2F)CC1,0,/,/,-6,/,/
N#CCC(=O)N/N=C\c1ccccc1OC/C=C/c1ccccc1,?,?,29%,?,50µM*,30%
OC(COc1ccccc1F)CN1CCC(Cc2ccccc2)CC1 (stereo not drawn),1,-15%,27%,-12,-1%,/
COc1cc(OC)c(-c2cc(C(=O)NCc3ccc(F)cc3)c3c(-c4ccccc4)[nH]nc3n2)cc1OC,/,-19%,45%,/,-21%,4%[59 µM]
Cc1ccc(Cn2cc(CN3CC(N(C)C)CS3(=O)=O)nn2)cc1 (stereo not drawn),-2,/,/,2,/,/
COc1ccc(/C=C2\C(=O)ON=C2c2cccc([N+](=O)[O-])c2)cc1,/,/,/,/,?,18µM*
Oc1c(Cl)cc(CN2CCOCC2)c2cccnc12,-89*,11µM*,-26%,/,7.9µM*,-1%[2.33 µM]
COc1ccc(NC(=O)c2ccc(Br)o2)cc1,6,-11%,26%,0,?,32µM*
CCCCC(c1nnnn1CC1CCCO1)N1CCN(c2nc3ccccc3s2)CC1 (stereo not drawn),-5,-18%[11.4 µM],62%,5,50µM*,28µM*
CCOC(=O)C(Cc1ccccc1)c1ccnc2nc(N)nn12 (stereo not drawn),3,-19%,31%,/,?,-1%
CCc1nc(C)cn1S(=O)(=O)c1cc(Br)c(C)cc1OC,-5,-19%,5%,9,-19%,?
CCN1C(=O)/C(=C/c2ccc(N3CCCC3)cc2)NC1=S,?,?,?,-24,25µM*,3.2µM*
O=C(Cn1nnc(-c2ccc(Cl)cc2)n1)NCc1ccco1,-2,-32%,22%,/,50µM*,?
CCOC(=O)c1ccc(NC(=O)NNS(=O)(=O)c2cc(OC)ccc2OC)cc1,-5,-6%,46%,0,-24%,71µM*
Cc1ccc(NC(=O)C(=O)Nc2ccc(C)cn2)nc1,1,7%,33%,2,-14%,26%[59 µM]
COCc1nnc(NC(=O)CS(=O)(=O)c2ccc(C)cc2)s1,9,?,19%,-7,2%,50µM*
OC(COc1ccccc1)CN1CCCCC1 (stereo not drawn),-13,-1%,16%,7,/,/
COc1ccc(CNC(=O)c2ccc3c(c2)NC(=O)C(CS(=O)(=O)Cc2ccccc2Cl)N3)cc1 (stereo not drawn),/,-30%,-8%,/,8%[57.1 µM],11µM*
CCc1cccc(Nc2ncnc3onc(-c4ccc(F)cc4)c23)c1,/,34%,86%,/,62%[57.1 µM],24%[59 µM]
Cc1ccc(C(=O)O)cc1S(=O)(=O)Nc1ccccc1C(=O)NC1CC1,5,-22%,20%,-1,5%,-33%
SMILES,Six1-Eya2 inh,JMJD2A Tudor inh,HP1b chromo inh,CtBP-E1A blk,BAZ2B block,G9a inh
Cc1ccc(C)c(C(=O)OCC(=O)Nc2cccc(S(=O)(=O)N3CCCCC3)c2)c1,-8,-19%,29%,-6,4%,-15%[59 µM]
O=c1[nH]c2c(s1)C(c1ccccc1)C1C3CCC(C3)C1S2 (stereo not drawn),-13,-28%,5%,-7,-22%,45µM*
O=C(NCCCc1cnc[nH]1)NCCCN(Cc1ccc(Cl)c(Cl)c1)c1ccc(Br)cn1,/,50µM*,/,/,/,/
COc1ccc(C(=O)N2CCC(C)(C(=O)NS(=O)(=O)C3CC3)C2)cc1 (stereo not drawn),1,/,/,6,/,/
Cc1cccc(NC(=O)CSC2=NN3CCCC(=O)N=C3S2)c1C,-14,?,2%,0,50µM*,4%
COc1cccc(OCCNc2cc(N3CCCCC3)ccc2[N+](=O)[O-])c1,0,?,-30%,-4,?,/
Cc1ccc(-n2nc(C)c3c(C(F)(F)F)cc(-c4cccnc4)nc32)cc1Cl,/,8%,45%,/,3%,7%[59 µM]
Cc1ccc(-c2nn(CCC(=O)O)cc2/C=C\C(=O)c2ccc(Br)cc2)cc1,10,?,24%,0,?,25µM*
Cc1nn(S(=O)(=O)c2ccc(F)cc2)c(C)c1S(=O)(=O)N1CCC(C)CC1,/,4%,25%[57 µM],/,3%,-4%[59 µM]
Cc1cc(C)n(-c2nc3ccccc3nc2Nc2cccc(C)c2C)n1,/,37%,124%,/,33%,42%[59 µM]
CC(=O)N(C)c1ccc(N=Nc2c(C)[nH]n(C(N)=S)c2=O)cc1,-1,-15%,44%,2,-13%,8%[59 µM]
COc1cccc(NC(=O)CN(C)C(=O)c2cc(-c3ccc(C)o3)nc3ccccc23)c1,-3,?,1%,/,-32%,?
O=C(CN1C(=O)CSc2ccc(S(=O)(=O)N3CCCC3)cc21)NCc1ccc(Cl)cc1,/,-17%,13%,/,-15%,4%[59 µM]
O=C(NNS(=O)(=O)c1ccccc1)c1ccncc1,2,10µM*,8%,13,11%,?
O=C(c1ccc(C(F)(F)F)cc1)C1CCCN(C(=O)CCc2cnccn2)C1 (stereo not drawn),5,-13%,37%,4,-2%,14%
O=C(CC[C@H]1O[C@@H](n2ccc(=O)[nH]c2=O)[C@H](O)[C@@H]1O)NCCCc1ccccc1,2,/,/,1,/,/
COC(=O)CCC(=O)OC1(C)C(=O)C=C2C=C(c3ccsc3)OC=C2C1=O (stereo not drawn),-18,50µM*,?,-20,/,/
Cc1ccccc1NC(=O)CN1C(=O)C2C3CC(C(Br)C3Br)C2C1=O (stereo not drawn),-1,?,?,8,-11%,5µM*
NNC(=O)CSc1nnnn1-c1ccccc1,1,-12%,34%,0,-2%,/
COc1ccc(C)cc1NC(=O)CSc1nc(=O)n(Cc2ccco2)c2c1CCC2,/,-25%,10%,/,-36%,-45%[59 µM]
COc1ccc(-c2cc(-c3ccccc3)nc(SCC(=O)Nc3ccccc3C)c2C#N)cc1,/,-11%,-12%,/,-14%,13µM*
Cc1ccc(C)c(NC(=O)CN(C)C(C)C(=O)N2CC(C)CC(C)C2)c1 (stereo not drawn),-6,-20%,48%,-1,-5%,56µM*
CC(=O)c1ccc(-n2c(CCC(=O)O)ccc2-c2ccc(Br)cc2)cc1,-2,?,-8%,10,?,40µM*
